Reference: PubChem BioAssay AID1942 (Johns Hopkins Ion Channel Center, 2009)
Screen size: about 2,400 compounds; about 580 (24%) were called active. A selection follows. A number with no mark means an inactive call.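 Rule for the calls: active = activity change at or above the mean plus 3 SD of buffer wells without dofetilide, per plate; inactive = the rest.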

biological target: Potassium voltage-gated channel subfamily KQT member 2 (Rattus norvegicus) (UniProt O88943); assay: rat KCNQ2 channel activation by compounds alone, confirmation, counter-screen for hERG block protector project, cell-based, CHO, FluxOR thallium flux (AID 1942); conditions: CHO-KCNQ2 cells, FluxOR thallium flux fluorescence; at 10 µM; stronger effect = higher value;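 note: normalized value minus buffer-control mean plus three SD of buffer wells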
Sequence (O88943 whole entry, looked up): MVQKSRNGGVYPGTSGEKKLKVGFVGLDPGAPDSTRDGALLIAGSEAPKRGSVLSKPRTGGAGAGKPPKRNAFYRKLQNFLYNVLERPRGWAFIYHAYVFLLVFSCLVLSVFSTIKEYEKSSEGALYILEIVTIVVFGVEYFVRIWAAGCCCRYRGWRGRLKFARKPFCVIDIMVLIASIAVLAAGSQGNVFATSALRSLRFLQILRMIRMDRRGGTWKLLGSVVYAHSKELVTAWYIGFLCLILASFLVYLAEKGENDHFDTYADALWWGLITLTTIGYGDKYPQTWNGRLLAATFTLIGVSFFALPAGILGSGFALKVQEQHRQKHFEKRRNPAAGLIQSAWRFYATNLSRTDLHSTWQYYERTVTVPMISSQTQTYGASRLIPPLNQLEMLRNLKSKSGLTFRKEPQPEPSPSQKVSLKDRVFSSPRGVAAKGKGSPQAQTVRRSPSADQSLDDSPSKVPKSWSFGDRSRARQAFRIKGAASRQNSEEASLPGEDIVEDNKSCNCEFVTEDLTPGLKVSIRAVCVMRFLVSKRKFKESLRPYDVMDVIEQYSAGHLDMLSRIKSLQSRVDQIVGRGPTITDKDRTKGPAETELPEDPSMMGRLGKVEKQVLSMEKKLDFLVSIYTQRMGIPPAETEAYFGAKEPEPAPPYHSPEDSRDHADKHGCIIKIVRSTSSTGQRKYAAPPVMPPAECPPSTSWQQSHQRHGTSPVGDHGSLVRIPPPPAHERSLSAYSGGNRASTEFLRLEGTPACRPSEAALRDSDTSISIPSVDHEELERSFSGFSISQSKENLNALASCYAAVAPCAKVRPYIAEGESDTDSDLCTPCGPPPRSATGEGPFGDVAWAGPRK

Row | Compound | activity change, less the hit threshold
1 | O=C(O)c1cc(N/N=C/c2ccc(-c3ccccc3)cc2)ccc1Cl | -22.4%
2 | O=C(Nc1cc(Cl)ccc1O)C1CC(c2ccccc2Cl)=NO1 (configuration not stated) | -19.1%
3 | COc1cc(OC)cc(C(=O)O/N=C(\N)c2cccc(C)c2)c1 | -9.7%
4 | NS(=O)(=O)c1ccc(Sc2ccc3c(c2)CCC3)nc1 | -2.7%
5 | Cc1ccc(-n2c(C)cc(C(=O)CN3CCOCC3)c2C)cc1 | -12.8%
6 | Cc1cc(C)cc(N(C(=O)c2cc3ccccc3oc2=O)C2C=CS(=O)(=O)C2)c1 (configuration not stated) | -12.7%
7 | CCCSc1cc(NCCOC(C)=O)c([N+](=O)[O-])c2nonc12 | -13.1%
8 | Oc1c(Br)cc(Br)cc1C=Nc1cccc2ncccc12 | 30.9% (active)
9 | O=C1OC(/C=C/c2ccccc2)=NC/1=C/c1ccco1 | -29%
10 | Cc1cc(OCCN2CCCCCC2)ccc1[N+](=O)[O-] | -19.9%
11 | Cc1ccc(CNC(=O)C2=CCN(S(=O)(=O)c3ccc(C)cc3)CC2)cc1 | -15.1%
12 | COc1cccc(OCC(=O)NNC(=O)C(=O)Nc2ccc(OC)cc2OC)c1 | 15.4% (active)
13 | COc1cccc(CN=c2c([N+](=O)[O-])nn(-c3ccccc3C)n2O)c1 | -19.6%
14 | O=C(Cc1ccc(Cl)cc1)Nc1cccc(-c2nnc(-c3ccco3)o2)c1 | -13.4%
15 | C=CCNC(=S)N/N=C(\C)c1ccc(OC)cc1 | -13.1%
16 | Cc1cccc(OCC(=O)NCc2nc(-c3ccccc3)no2)c1 | -17.2%
17 | Cc1ccc(CNC(=O)c2ccc(CNc3c(N4CCCC4)c(=O)c3=O)cc2)cc1 | -23.6%
18 | N#Cc1c2n(c3c(=O)n(Cc4ccc(Cl)cc4)cnc13)CCCC2 | -19.7%
19 | Cc1ccc(C)c2sc(NC(=O)c3nc4ccccc4s3)nc12 | -7.3%
20 | Cc1ccc(CNC(=O)CCc2ccc(S(=O)(=O)NCC(C)C)cc2)cc1 | -18.2%
21 | O=C(NCC1CCCO1)c1ccc2c(=O)n(Cc3ccco3)c(SCC(=O)N3CCCC3)nc2c1 (configuration not stated) | 3.2% (active)
22 | CCOC(=O)C(=CNc1cccc(C)n1)C(=O)OCC | -11.8%
23 | COc1ccc2nc(-n3c(O)c(C4=c5ccccc5=NC4=O)[nH]c3=S)sc2c1 | -16.8%
24 | CC1CCN(S(=O)(=O)c2ccc3nc(N4CCN(c5ccccc5)CC4)ccc3c2)CC1 | -25.2%
25 | CCc1nnc(NC(=O)CCC(=O)N2CCN(C3CCCCC3)CC2)s1 | -21.4%
26 | CSC(=S)N/N=C(\C)c1ccccc1 | 42.3% (active)
27 | CCn1c(=S)[nH]c2c(c1=O)C(C)(C)Cc1ccccc1-2 | 35.3% (active)
